NPR1 antag – blocks ANP-stimulated signaling of human Npr1 receptor. Potency, µM (series often up to 46.3 µM), without a hit: at the top dose activity change, negative = inhibition, actives largely listed as inhibitors. actives 1.6% (n = 76,000). HEK293 hNpr1 GloSensor cGMP, ANP-stimulated luminescence; calls by dose curve; further: on the % scale 0 is the no-effect control and ±100 the full control effect; nearly all actives have a fitted effect of over 60% in size
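HEK293 cells stably expressing human Npr1 and cGMP GloSensor pGS-40F, loaded 2 h with 2% GloSensor reagent, given compound 30 min at room temperature. Luminescence read before and 20 min after 0.1 nM hNppA.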
FLuc inh-1 – Photinus pyralis luciferase inhibition. Potency, µM (top dose mostly 115 µM), hits mostly inhibitors. purified P. pyralis luciferase, luminescence, biochemical. AID 1347043. P08659. actives 2.5% (n = 76,000); further: on the % scale 0 is the no-effect control and ±100 the full control effect; nearly all actives have a fitted effect of over 65% in size
Target sequence (P08659 whole entry, looked up): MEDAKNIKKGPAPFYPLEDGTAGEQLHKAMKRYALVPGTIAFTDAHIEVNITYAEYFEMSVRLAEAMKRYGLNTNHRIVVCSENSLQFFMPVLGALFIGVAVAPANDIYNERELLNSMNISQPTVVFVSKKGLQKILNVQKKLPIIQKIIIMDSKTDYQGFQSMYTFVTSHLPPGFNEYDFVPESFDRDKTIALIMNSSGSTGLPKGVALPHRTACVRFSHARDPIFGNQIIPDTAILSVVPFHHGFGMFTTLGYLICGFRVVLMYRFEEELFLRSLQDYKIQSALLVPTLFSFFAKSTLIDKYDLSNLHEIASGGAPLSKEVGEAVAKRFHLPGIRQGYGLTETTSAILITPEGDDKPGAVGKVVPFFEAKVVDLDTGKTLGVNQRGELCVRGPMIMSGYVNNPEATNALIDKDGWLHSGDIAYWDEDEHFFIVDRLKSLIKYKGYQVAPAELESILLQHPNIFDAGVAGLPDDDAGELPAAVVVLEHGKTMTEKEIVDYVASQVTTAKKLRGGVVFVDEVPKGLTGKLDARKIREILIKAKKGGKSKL
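Purified P. pyralis luciferase (10nM final) in 50mM Tris acetate pH 7.5, 10mM Mg acetate, 0.01% Tween-20, 0.05% BSA with 10uM D-luciferin and 10uM ATP. Compounds titrated qHTS. Luminescence imaged on CCD.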
NIH3T3 tox – NIH 3T3 cell cytotoxicity; NIH 3T3 viability, CellTiter-Glo ATP luminescence, 48-72 h; AID 1345082; Potency, µM (titrated, usually from 96.7 µM), without a hit: at the top dose activity change, negative = cytotoxicity, hits mostly inhibitors; actives 4.3% (n = 94,000); further: on the % scale 0 is the no-effect control and ±100 the full control effect; nearly all actives have a fitted effect of over 55% in size
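First NIH 3T3 cells are plated at 400 cells/well; next compound is pinned in; then plates incubate 48 or 72 hr at 37 °C; finally CellTiter-Glo is added and luminescence read after 10 min.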
HEK293 tox – kills HEK 293 cells; HEK 293 viability, ATP luminescence (CellTiter-Glo), 48-72 h; Potency, µM (highest dose often 115 µM), without a hit: top-dose activity change, negative = cytotoxicity, actives largely listed as inhibitors; actives 6.6% (n = 94,000); further: on the % scale 0 is the no-effect control and ±100 the full control effect; nearly all actives have a fitted effect of over 60% in size
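Viability of HEK 293 cells, plated at 250 cells/well, was judged by cellular ATP after compound treatment for 48 or 72 hr. Luminescence was imaged 10 min after CellTiter-Glo addition at room temperature.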
GPT2 inhibitor – inhibitors of human GPT2 alanine aminotransferase; Q8TD30; Recombinant GPT2, coupled pyruvate oxidase/HRP Amplex Red fluorescence; Potency, µM (titrated, usually from 57.7 µM), inactives show top-dose activity change, negative = inhibition, actives largely listed as inhibitors; actives 0.25% (n = 100,000); further: on the % scale 0 is the no-effect control and ±100 the full control effect; nearly all actives have a fitted effect of over 60% in size
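Inhibition is scored from Amplex Red fluorescence generated when pyruvate oxidase and HRP act on pyruvate released by GPT2. Reactions contain 10ng/uL enzyme, 250uM a-KG and 2mM L-alanine and run 30 min at room temperature.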
FLuc SDR no ATP – firefly luciferase binding stabilization, ATP absent; Potency, µM (doses to about 32.7 µM), for the others: top-dose activation (signal gain), hits mostly activators; shares compounds with FLuc inh-1; actives 7.8% (n = 1,300); AID 1963318; Purified FLuc-C-HiBiT, Nano-Glo HiBiT luminescence, no ATP; further: nearly all actives have a fitted effect of over 55% in size
FLuc SDR ATP – binders stabilizing firefly luciferase, plus ATP. shares compounds with FLuc inh-1. purified FLuc-C-HiBiT + ATP, HiBiT complementation luminescence. Potency, µM (top dose mostly 32.7 µM), without a hit: at the top dose activation (gain of signal), usual class: activators. actives 8.7% (n = 1,300). AID 1963319;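 further: signal reports ligand binding via conformational change of the enzyme rather than luciferase catalysis; % of control where 0% means no effect; nearly all actives have a fitted effect of over 55% in size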
FLuc inh-2 – firefly luciferase enzyme inhibition | Potency, µM (top dose mostly 32.7 µM), for the others: top-dose activity change, negative = inhibition, hits mostly inhibitors | purified FLuc-C-HiBiT enzyme, luciferin luminescence | actives 42% (n = 1,300) | shares compounds with FLuc inh-1; further: on the % scale 0 is the no-effect control and ±100 the full control effect; nearly all actives have a fitted effect of over 70% in size
Active calls of the source: *; i = inactive; ? = inconclusive; / = not tested or not shown; [ ] = another dose, or the depositor's remark. The list is not random: actives were taken first. Their share in the collection is about 10%. Unless noted, the call rests on the fitted dose curve; in most records, active means well fitted curve in the direction sought with a large enough effect; inconclusive means small, poorly fitted or top-dose-only effect, or another doubt; inactive means no such curve, though single readings can be large; an effect the other way counts as inactive or inconclusive. Potency means the concentration at half of the fitted maximal effect.

SMILES | NPR1 antag | FLuc inh-1 | NIH3T3 tox | HEK293 tox | GPT2 inhibitor | FLuc SDR no ATP | FLuc SDR ATP | FLuc inh-2
Cc1ccc(NC(=O)c2ccc3c(c2)N(C)C2CCCN2C3=O)cc1F (stereo unspecified) | ? | 1.26µM* | -14.8% | ? | i | 15.4% | 4.42µM* | 8.81µM*
Cn1nc(-c2nncn2Cc2ccccc2)c2c1CCN(C(=O)CCC(=O)N1CCOCC1)C2 | / | / | i | i | ? | / | / | /
COc1ccc(C(=O)Nc2cc(C(C)C)c(O)c(S(=O)(=O)c3ccc(Cl)cc3)c2C)cc1 | / | / | / | / | / | 12.2% | 12.1% | ?
O=C(Nc1cccc(-c2cscn2)c1)C1CCN(C(=O)C2CCCO2)CC1 (stereo unspecified) | 1.0% | i | -3.5% | -28.6% | 0.2% | / | / | /
O=C(O)C1(Oc2ccc3ccccc3c2)CCN(c2ncnc3nc[nH]c23)CC1 | 14.1% | i | -1.9% | -14.7% | 2.9% | 10.8% | 11.9% | -12.4%
Cc1noc(C)c1-c1cc2c(c(-c3cccnc3)c1)C(=O)N(C)C2 | 6.9%[70.6 µM] | i | ? | -17.5%[172 µM] | 3.3%[88.5 µM] | / | / | /
CN(C)c1cccc(-c2ncc3c(n2)OCCN(c2ccccc2)C3=O)c1 | -30.2%[70.6 µM] | 1.58µM* | ? | ? | 1.8%[88.5 µM] | ? | ? | 12.8µM*
O=C(NCc1ccco1)C1CCN(C(=O)c2ncn3c2COC(c2ccccc2)C3)CC1 (stereo unspecified) | -20.7% | 5.01µM* | 0.4% | 0.6% | 3.3% | 15.3% | 2.48µM* | 2.48µM*
Cc1ccc(NC(=O)N2CCC(CCNC(=O)c3ccco3)CC2)cc1F | 5.3% | i | ? | -16.3% | i | / | / | /
CC(C)Oc1ccc(C(=O)Nc2ccc(-c3nc4ccccc4s3)cc2)cc1 | / | / | / | / | / | 18.1% | 10.3% | 3.5%
Cc1ncccc1C(=O)N1CCC(Oc2ccc(-c3noc(-c4ccccc4)n3)cc2)C1 (stereo unspecified) | 11.2µM* | 7.08µM* | ? | ? | i | 19.1% | 13.2% | ?
CCOC(=O)c1cc(-c2ccccc2)nn1Cc1ccccc1 | / | / | / | / | / | 15.2% | 11.8% | -5.7%
Cc1cnc(CCNC(=O)Nc2ccc3c(c2)OCCO3)n1C1CC1 | -14.8% | 6.31µM* | -20.7% | -25.1% | i | 19.3% | 15.7% | ?
Cc1nn2c(c1-c1ccccc1OCc1ccccc1)N(C(=O)c1ccn(C)n1)CCC2 | -0.2%[70.6 µM] | i | ? | -18.2%[172 µM] | 3.9%[88.5 µM] | / | / | /
COc1ccc(C(=O)Nc2cc(S(=O)(=O)c3ccc(Cl)cc3)c(O)c(C)c2C)cc1 | / | / | / | / | / | 19.2% | 13.6% | -13.9%
COc1cc(C(=O)NC2CCCN(c3cc(-c4ccc(F)cc4)[nH]n3)C2)cc(OC)c1OC (stereo unspecified) | -10.2% | 12.6µM* | ? | ? | -5.4% | 22.9% | 10.5% | ?
COc1ccccc1Cn1c(=O)c(C(=O)NC2CCCC2)nc2cccnc21 | / | / | ? | -26.3% | -12.2% | / | / | /
CCCNc1cc(N2CCC(CCC(=O)Nc3ccc4c(c3)OCCO4)CC2)ncn1 | ? | 11.2µM* | -19.1% | -25.6% | i | 27.7% | ? | 9.89µM*
O=C1N(C2CCOCC2)CCCC12CCN(c1ccc(Cl)cn1)C2 (stereo unspecified) | 0.0% | i | ? | ? | i | / | / | /
O=C(c1ccc(F)cc1)N1CCc2nc(-c3ccccc3)nc(-c3ccc(Cl)cc3)c2C1 | 0.7% | i | ? | ? | -2.1% | / | / | /
COc1ccccc1-c1nc2cc(NC(=O)c3ccccc3Cl)ccc2o1 | / | / | / | / | / | 15.8% | 12.7% | ?
CCOc1ccc(/C=C/c2nc3ccccc3n2S(=O)(=O)c2cccc(Cl)c2)cc1 | / | / | / | / | / | 3.13µM* | ? | 0.394µM*
COc1ccc(/C=C/c2ccc3c(c2)C(=O)N2CC[C@H](NC(=O)COCC(=O)O)[C@H]2C(=O)N3)cc1 | -2.3% | 7.94µM* | ? | ? | i | ? | ? | 9.89µM*
COc1ccc(C)cc1NC(=O)C1CCN(C(=O)c2ncn3c2COC(c2ccc(F)cc2)C3)CC1 (stereo unspecified) | -24.8% | 7.08µM* | -8.9% | -12.9% | i | 12.2% | ? | ?
CCC[C@H](N[C@H]1CCc2cc(F)cc(F)c2C1)C(=O)Nc1cn(C(C)(C)CNCC(C)(C)C)cn1 | / | / | / | / | 2.6% | / | / | /
O=C(C1CCC1)N1CCC(c2nc(C3CCOCC3)no2)CC1 | 14.2% | i | -18.0% | -10.2% | 1.6% | / | / | /
CCN(c1ncnc2c1cnn2-c1cccc(Cl)c1)C1CCCCC1 | / | / | / | / | / | 27.3% | ? | 5.56µM*
CC(=O)NC1CCN(Cc2cn(-c3ccc(C)cc3)nc2-c2cccc(C)c2)C1 (stereo unspecified) | -0.7% | 12.6µM* | ? | ? | i | 14.7% | 9.1% | ?
COc1cccc(-c2ccc(C(=O)NCCN[S+](=O)([O-])c3ccc(C)cc3)cc2)c1 | / | / | -14.0% | -15.1% | / | / | / | /
Cc1ccc2nc(C(=O)N3CCCC3c3cc(C(C)C)on3)cn2c1 (stereo unspecified) | -0.3% | 10µM* | -13.0% | -9.4% | -15.5% | 27.3% | 14.5% | ?

Compound activity (PubChem BioAssay)
